14-3-3 Bad inh: disrupts binding of bovine 14-3-3 zeta to phospho-Bad peptide. P63103. TR-FRET 14-3-3zeta/Dy647-pBad peptide displacement, 1 h. inhibition, % at 21.7 µM. 0.71% of 220,000 active;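 active = inhibition above about 70%, limit read from the data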;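 note: 0% = full 14-3-3 plus peptide FRET controls and 100% = background without 14-3-3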
Mcl1-Bid inh: Mcl-1/Bid interaction inhibition | 0.97% of 220,000 active | TR-FRET Mcl-1/Bid-Dy647 peptide binding, 1536-well | AID 1021 | inhibition, % at 21.7 µM;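 active = compounds that cut the binding signal by more than half at the single screening dose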;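 note: His-tagged Mcl-1 with europium anti-His antibody binding Bid BH3 peptide; 0% = Mcl-1 plus peptide wells and 100% = peptide-only wells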
Mcl1-Noxa inh: Mcl-1/Noxa interaction inhibition. Q07820. TR-FRET Mcl-1/Noxa peptide binding, 2 h. inhibition, % at 21.7 µM. 1.5% of 220,000 active. AID 1022;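 active = compounds that cut the protein-peptide binding signal by more than 50% relative to plate controls in a single-dose test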;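 note: His-tagged Mcl-1 with rhodamine Noxa BH3 peptide and terbium anti-His antibody; 0% = Mcl-1 plus Noxa peptide wells and 100% = peptide-only wells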
Bim-Mcl-1: inhibitors of Bim-Mcl-1 interaction, human; Q07820; Bead-based flow cytometry, Bim peptide-Mcl-1 binding; inhibition, % at 10 µM; 0.1% of 190,000 active; in the data active = inhibition above about 40%;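 note: 0% = no compound tracer wells and 100% = peptide blocker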
NCF1 inh: inhibitors of human p47phox binding; p47phox/p22phox peptide binding, fluorescence polarization, 2 h; inhibition, % at 24.7 µM; 0.53% of 220,000 active; AID 1274;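 active = inhibition above about 30%, limit read from the data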;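 note: 0% = p47phox with labelled peptide and 100% = labelled peptide alone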
Target sequence (P14598 whole entry, looked up): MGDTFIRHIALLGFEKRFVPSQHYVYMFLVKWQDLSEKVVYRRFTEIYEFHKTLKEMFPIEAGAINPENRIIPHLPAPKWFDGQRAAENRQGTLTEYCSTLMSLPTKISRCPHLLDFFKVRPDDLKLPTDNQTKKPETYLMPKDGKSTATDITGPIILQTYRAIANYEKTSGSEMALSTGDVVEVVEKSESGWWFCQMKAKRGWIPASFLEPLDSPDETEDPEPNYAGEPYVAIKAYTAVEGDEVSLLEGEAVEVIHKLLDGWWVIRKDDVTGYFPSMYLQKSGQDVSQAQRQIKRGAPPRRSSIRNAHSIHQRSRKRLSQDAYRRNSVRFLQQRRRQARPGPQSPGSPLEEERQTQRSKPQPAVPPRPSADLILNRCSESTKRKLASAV
* marks the source's active call; other numbers are inactive results; / = no result given; [ ] = remark or other dose. In the library only some 3.2% were active in any assay of this set; here they are far more common.

SMILES	14-3-3 Bad inh	Mcl1-Bid inh	Mcl1-Noxa inh	Bim-Mcl-1	NCF1 inh
COC(=O)c1ccccc1NC(=O)Cn1nc2n(C)c3ccccc3n2c(=O)c1=O	93*	15	14	-6	0
Cc1ccc(Oc2ccc3c(c2)C(=O)N(c2ccc(S(=O)(=O)Nc4nccs4)cc2)C3=O)cc1	4	-29	23	-3	-17
CCOC(=O)C1CCCN(c2ncnc3c2oc2ccccc23)C1 (centres undefined)	83*	34	21	-4	-8
O=S(=O)(Nc1ccc(N2CCCCC2)cc1)c1ccc(F)c(F)c1	-11	-41	51*	5	0
N#C/C(=C(/O)c1ccc([N+](=O)[O-])cc1)c1nc2ccccc2[nH]1	4	-5	17	/	-3
CCCCOc1ccc(C(=O)Nc2ccncc2)cc1	0	-7	29	0	-5
CCOC(=O)c1c(CSc2cccs2)n(C)c2cc(Br)c(O)c(CN(C)C)c12	-1	-43	42	1	-3
COc1ccc(C(=O)Nc2cccc(/C=C(\CCC(=O)O)c3nc4ccccc4s3)c2)cc1	-1	-61	85*	/	-35
COc1ccc(Cn2c(CCC(=O)NCc3ccco3)nc3cccnc32)cc1	0	-44	65*	-3	-14
Cc1csc(NC(=O)c2cc(-c3ccco3)nc3ccccc23)n1	11	12	99*	-2	-5
COc1ccccc1-c1nnc(NC(=O)c2ccc3c(c2)OCO3)s1	71*	63*	14	-2	28
O=c1oc2ccccc2c(O)c1/C=C1\C=Nc2ccccc21	5	-53	78*	0	46*
CCn1c(=O)c(-[n+]2ccccc2)c(O)c2ccccc21	72*	-14	8	-4	-1
Cc1ccc2c(c1)c(-c1ccccc1)nc1nnnn12	-5	5	-8	-1	-11
Cc1csc(NC(=O)C2CCCN(S(=O)(=O)c3cccnc3)C2)n1 (centres undefined)	10	-17	-3	-6	0
NC(=O)CCn1c(=O)oc2ccccc21	36	-13	-6	-1	68*
O=C(Nc1ccc(NC(=O)C23CC4CC(CC(C4)C2)C3)cn1)c1ccco1	1	-16	0	0	-2
COc1cc(/C=N/NC(=O)c2cc(C)oc2C)ccc1O	-21	-7	25	-2	37*
O=C(/C=C/c1ccc(O)c(O)c1)c1ccc(S(=O)(=O)N2CCCCCC2)cc1	0	-44	65*	-2	-34
N#Cc1ccc(C(c2nnnn2Cc2ccccc2)N2CCCC2)cc1 (centres undefined)	70*	25	22	3	-15
CCOc1ccc(C2C3=C(CCCC3=O)Nc3ccc4ncccc4c32)cc1 (centres undefined)	6	-67	-3	/	2
Nc1cc(Cl)ccc1Oc1ccccc1	-11	-24	12	-2	9
CC(=O)c1ccc(NC(=O)CSc2nnc(-c3ccco3)c(-c3ccco3)n2)cc1	8	-77	79*	9	-1
Cc1ccc(-c2cc(C(=O)NCc3ccco3)c3ccccc3n2)o1	11	1	66*	0	-10
CCOc1ccc(N2C(=O)c3ccc(C(=O)OCC(=O)N(CC)C4CCS(=O)(=O)C4)cc3C2=O)cc1 (centres undefined)	61	-2	-11	1	44*
SMILES	14-3-3 Bad inh	Mcl1-Bid inh	Mcl1-Noxa inh	Bim-Mcl-1	NCF1 inh
OCCC1CN(Cc2nc3ccccc3s2)CCN1CCc1ccccc1 (centres undefined)	-8	-36	10	-4	-6
O=C(CCC1CCCN(C(=O)CCCc2ccccc2)C1)N1CCN(c2ccccn2)CC1 (centres undefined)	-9	-25	8	/	95*
Cc1ccc(F)cc1NC(=O)C1CC(=O)N(CCc2ccccc2)C1 (centres undefined)	-2	-13	14	0	13
Cc1ccc(-c2[nH]nc3c2C(c2cccnc2)C(C#N)=C(N)O3)cc1 (centres undefined)	-2	-70	13	-3	13
CC(C)CC(NC(=O)C(COCc1ccccc1)NC(=O)OC(C)(C)C)C(=O)NN (centres undefined)	-4	-1	-1	4	3
CCOc1cc(N2CCOCC2)c(OCC)cc1NC(=O)CCS(=O)(=O)c1ccc(Cl)cc1	-5	101*	19	0	-10
COc1ccc(N2CCN(C(=S)NCc3ccccc3)CC2)cc1	5	-10	24	-1	-13
CC(C)(O)C(=O)N=Nc1c(O)[nH]c2ccccc12	-10	5	-11	-5	-16
CCOc1cc(CN2CCN(c3cccc(C(F)(F)F)c3)CC2)ccc1O	28	-26	12	-6	5
COc1cc(/C=c2\sc3nc(-c4ccncc4)nn3c2=O)ccc1OC(C)=O	24	50	70*	-4	-6
COc1ccc(C2C(C#N)=C(C)NC3=C2S(=O)(=O)c2ccccc23)cc1 (centres undefined)	-4	-3	6	48*	-9
CC(C)CN(C(=O)CN1CCc2ccccc21)c1c(N)n(CC(C)C)c(=O)[nH]c1=O	-9	-49	14	-1	0
CN(C)c1ccc(C(=O)Nc2nnc(-c3ccc(Cl)cc3)o2)cc1	24	48	69*	0	10
CN(C)CCN(C(=O)c1ccc(N2C(=O)CCC2=O)cc1)c1nc2cc3c(cc2s1)OCCO3	3	15	32	-3	/
Nc1cc(Cl)ccc1Oc1ccc(Cl)cc1	80*	18	29	0	-10
Cc1nc(NCCCn2ccnc2)c2ccccc2n1	40	-10	24	-1	-10
O=[N+]([O-])c1ccc(O)c(/C=N/Nc2ccccn2)c1	-15	-57	-3	-4	-9
COc1cc(C2Nc3cccc4cccc(c34)N2)cc(OC)c1OC(C)=O	2	12	82*	10	-3
O=[N+]([O-])c1cccc(N/N=C/c2cc([N+](=O)[O-])ccc2O)c1	15	-20	100*	1	-2
COc1ccc2[nH]c(=O)c(CNc3cccc(C)c3)cc2c1	3	-8	51*	-5	-9
C=CCc1cc(/C=C2/NC(=O)N(CC)C2=O)cc(OCC)c1OCc1ccc(C(=O)O)cc1	18	-43	9	-4	2
COc1cc(/C=C/C(=O)c2ccc(NS(=O)(=O)c3ccc(C)cc3)cc2)ccc1OC(F)F	-13	0	17	-2	-13
CCCCCOCC1CC(C/C(C)=N/Nc2nc(-c3ccccc3)cs2)C(=O)O1 (centres undefined)	81*	16	36	1	0
CC1COC(Cn2c3ccccc3c3ccccc32)O1 (centres undefined)	16	61*	18	/	-6
Cc1ccnc(NC(=O)c2cc3c(=O)oc4ccc(C)cc4c3s2)c1	64	34	-31	/	24
CNS(=O)(=O)c1ccc2nc(NC(=O)c3ccc(N4C(=O)CCC4=O)cc3)sc2c1	-6	-15	60*	-3	-1
O=[N+]([O-])c1ccc2c(c1)ncn2-c1ccccc1	10	82*	-16	-1	2
Cc1cc(NC(=O)CSc2nc(-c3ccccc3)cs2)no1	4	3	-3	-1	-7
NNC(=O)CCc1nc2ccccc2[nH]1	-4	-24	-8	0	-7
COc1ccc(N2CCC(CNS(=O)(=O)c3cccc(C(F)(F)F)c3)C2)cc1 (centres undefined)	12	6	80*	0	6

Compound activity as filed in PubChem.
